In experiment [1] the target is DNA polymerase III PolC-type (Bacillus subtilis (strain 168)) (UniProt P13267). As to the kind of experiment: qHTS Validation Assay for the Inhibitors of DNA Replication in Gram-Positive Bacteria (AID 485295).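 Note: reconstituted holoenzyme with PolC plus beta clamp SSB and primase; PicoGreen fluorescence of double-stranded DNA made on primed circular M13 template; series mostly up to about 57 µM.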 In short, it runs like this: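 First, compound is mixed with the reconstituted replication complex and held at room temperature. Next, circular single-stranded M13Gori with nucleotides starts synthesis. Finally, PicoGreen in EDTA halts the reaction and stains double-stranded product for fluorescence reading.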

The target of experiment [2] is Tumor susceptibility gene 101 protein (Homo sapiens) (UniProt Q99816). Description: qHTS Validation Assay for Iinhibitors of HIV-1 Budding by Blocking the Interaction of PTAP/TSG101 (AID 485342; calls by dose curve). The method, boiled down: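 Binding of a FITC-tagged PTAP-motif peptide (50 nM) to the Tsg101 binding domain (10 uM) is monitored by fluorescence polarization. Compounds are pin-delivered before peptide addition, and incubation runs 20 min at room temperature.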

Experiment [3] in a line: qHTS Validation Assay to Find Inhibitors of Chronic Active B-Cell Receptor Signaling (AID 485345; active = well fitted curve in the direction sought with a large enough effect in the main read-out, with a control signal flat, not every such curve was filed as active). The method, boiled down:
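TMD8 ABC-DLBCL cells with dox-inducible green luciferase–IκBα fusion and red native luciferase; compounds 46 uM–3 nM, 4 h at 37C with doxycycline in 0.5% FBS IMDM. Green/red ratio normalized to basal and 10 uM MG-132.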
In general terms: qHTS replaces the single test concentration by a dilution series.

The target of experiment [4] is Beta-2 adrenergic receptor (Homo sapiens) (UniProt P07550). As to the kind of experiment: qHTS validation assay of beta-arrestin-biased ligands of beta2-adrenergic receptor (AID 485366). The method, boiled down: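 Compound series up to 46 microM applied to beta2-AR/beta-arrestin Tango cells, 18 hr, 37 degrees C, 5% CO2. Read-out: tTA-driven luciferase luminescence, converted to %Activity; concentration-response curves assigned curve classes.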

Experiment [5] addresses ATP-dependent 6-phosphofructokinase (Trypanosoma brucei brucei) (UniProt O15648). As to the kind of experiment: qHTS Validation Assay to Find Inhibitors of T. brucei phosphofructokinase (AID 485368). The settings on record: outcome: dose series up to 57.5 µM. The method, boiled down: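 qHTS format, up to 57 uM. PFK 1.25 nM; F6P 0.5 mM; ATP 0.1 mM; 5 mM MgCl2, 0.01% Tween20, 0.1% BSA; 0.1 M TEA pH 8.0; 45 min RT; ADP-Glo readout; no-enzyme control = full inhibition.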

Experiment [6] deals with Thioredoxin reductase 1, cytoplasmic (Rattus norvegicus) (UniProt O89049). As to the kind of experiment: qHTS Assay for Substrates of Mammalian Selenoprotein Thioredoxin Reductase 1 (TrxR1) (AID 488772).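 Note: series mostly up to about 57 µM; a drop in NADPH fluorescence below the no-compound background marks a TrxR1 substrate.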 The method, boiled down: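 In this dual-purpose format, potential substrates are identified from the first fluorescence read after selenite addition, not from the 8-minute delta. Rat enzyme is preincubated with NADPH and then with compound at ~22 deg C.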

Experiment [7] shares this target. As to the kind of experiment: qHTS Assay for Inhibitors of Mammalian Selenoprotein Thioredoxin Reductase 1 (TrxR1) (AID 488773).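 Note: drop in NADPH fluorescence over an 8 min run after selenite addition; series mostly up to about 57 µM; nearly all actives have a fitted effect of over 40% in size.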 In short, it runs like this: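 Inhibition is scored from the loss of NADPH fluorescence between first and last reads of an 8-min kinetic run. Selenite (400 uM) was the substrate, added after 15 min compound preincubation at room temperature.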

In experiment [8] the target is Flap endonuclease 1 (Homo sapiens) (UniProt P39748). Description: qHTS Validation Assay for the Inhibitors of Human Flap endonuclease 1 (FEN1) (AID 488816). The method, boiled down:
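Steps: add FEN1 (10 nM reagent) or buffer only; pin compounds; hold 15 min at room temperature; start with substrate, 50 nM final; read at 0 and 15 min; correct, normalize and fit a four-parameter Hill curve.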

Experiment [9] is described as follows: Quantitative high throughput screen for delayed death inhibitors of the malarial parasite plastid, 48 hour incubation (AID 488752). Note: nearly all actives have a fitted effect of over 65% in size. Note: potency is the fitted concentration of half-maximal effect. In short, it runs like this:
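First, compound was pinned into RPMI 1640 medium containing 0.5% Albumax. Next, reporter-parasite-infected erythrocytes were added to 2% hematocrit and 0.1% parasitemia. After 48 h at 37 C under 5% CO2, luciferase detection reagent was added and luminescence read.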

A short description of experiment [10]: Quantitative high throughput screen for delayed death inhibitors of the malarial parasite plastid, 96 hour incubation (AID 488745). Note: nearly all actives have a fitted effect of over 70% in size. Note: potency is the fitted concentration of half-maximal effect. In short, it runs like this:
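Readout is firefly luciferase luminescence from an integrated reporter in P. falciparum; lower signal marks inhibited growth. Cultures at 2% hematocrit and 0.1% parasitemia were treated with compound across two generations (96 h, 37 C, 5% CO2).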

Records with an inconclusive call do not appear. Activity calls are given as the source filed them. Unless noted, calls come from the whole dose curve; as a rule, active = well fitted curve in the direction sought with a large enough effect; inconclusive = small, poorly fitted or top-dose-only effect, or another doubt; inactive = no such curve, though single readings can be large; an effect the other way counts as inactive or inconclusive.

Sequence of Thioredoxin reductase 1, cytoplasmic (Rattus norvegicus) (O89049 whole entry, looked up): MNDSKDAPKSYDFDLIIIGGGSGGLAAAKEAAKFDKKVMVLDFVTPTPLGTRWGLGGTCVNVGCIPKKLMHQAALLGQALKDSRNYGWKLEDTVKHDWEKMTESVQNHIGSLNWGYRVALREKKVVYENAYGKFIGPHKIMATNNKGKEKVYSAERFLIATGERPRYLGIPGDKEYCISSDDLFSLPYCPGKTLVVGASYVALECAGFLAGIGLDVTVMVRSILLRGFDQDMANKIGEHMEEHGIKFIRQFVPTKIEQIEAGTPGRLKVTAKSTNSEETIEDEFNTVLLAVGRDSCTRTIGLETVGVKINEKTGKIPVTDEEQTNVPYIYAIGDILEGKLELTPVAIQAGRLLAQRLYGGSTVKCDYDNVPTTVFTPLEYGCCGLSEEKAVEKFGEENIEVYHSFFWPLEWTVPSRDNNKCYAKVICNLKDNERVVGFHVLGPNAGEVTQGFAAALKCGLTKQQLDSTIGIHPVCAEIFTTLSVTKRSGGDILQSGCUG
Sequence of Flap endonuclease 1 (Homo sapiens) (P39748 whole entry, looked up): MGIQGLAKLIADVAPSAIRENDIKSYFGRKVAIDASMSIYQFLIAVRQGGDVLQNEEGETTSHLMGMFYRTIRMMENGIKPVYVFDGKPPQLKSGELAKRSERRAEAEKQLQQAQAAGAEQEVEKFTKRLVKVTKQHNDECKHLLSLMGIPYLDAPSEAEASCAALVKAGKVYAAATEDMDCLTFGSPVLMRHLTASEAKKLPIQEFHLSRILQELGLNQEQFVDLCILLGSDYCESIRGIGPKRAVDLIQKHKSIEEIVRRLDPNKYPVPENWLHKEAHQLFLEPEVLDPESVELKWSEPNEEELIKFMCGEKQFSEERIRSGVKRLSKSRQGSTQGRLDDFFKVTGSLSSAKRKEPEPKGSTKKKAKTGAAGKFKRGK
Sequence of ATP-dependent 6-phosphofructokinase (Trypanosoma brucei brucei) (O15648 whole entry, looked up): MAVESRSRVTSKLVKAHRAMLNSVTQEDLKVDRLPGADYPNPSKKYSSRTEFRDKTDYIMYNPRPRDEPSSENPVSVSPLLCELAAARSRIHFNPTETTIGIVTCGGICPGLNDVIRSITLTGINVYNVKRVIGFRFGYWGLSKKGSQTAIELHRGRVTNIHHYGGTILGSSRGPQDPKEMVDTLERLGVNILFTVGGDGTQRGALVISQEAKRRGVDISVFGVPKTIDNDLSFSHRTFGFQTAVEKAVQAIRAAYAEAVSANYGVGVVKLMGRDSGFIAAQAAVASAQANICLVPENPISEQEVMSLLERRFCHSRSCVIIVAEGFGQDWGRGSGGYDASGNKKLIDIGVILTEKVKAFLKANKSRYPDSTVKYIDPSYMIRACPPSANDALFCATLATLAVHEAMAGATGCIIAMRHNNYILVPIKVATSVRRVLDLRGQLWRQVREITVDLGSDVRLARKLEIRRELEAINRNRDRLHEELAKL
Sequence of DNA polymerase III PolC-type (Bacillus subtilis (strain 168)) (P13267 whole entry, looked up): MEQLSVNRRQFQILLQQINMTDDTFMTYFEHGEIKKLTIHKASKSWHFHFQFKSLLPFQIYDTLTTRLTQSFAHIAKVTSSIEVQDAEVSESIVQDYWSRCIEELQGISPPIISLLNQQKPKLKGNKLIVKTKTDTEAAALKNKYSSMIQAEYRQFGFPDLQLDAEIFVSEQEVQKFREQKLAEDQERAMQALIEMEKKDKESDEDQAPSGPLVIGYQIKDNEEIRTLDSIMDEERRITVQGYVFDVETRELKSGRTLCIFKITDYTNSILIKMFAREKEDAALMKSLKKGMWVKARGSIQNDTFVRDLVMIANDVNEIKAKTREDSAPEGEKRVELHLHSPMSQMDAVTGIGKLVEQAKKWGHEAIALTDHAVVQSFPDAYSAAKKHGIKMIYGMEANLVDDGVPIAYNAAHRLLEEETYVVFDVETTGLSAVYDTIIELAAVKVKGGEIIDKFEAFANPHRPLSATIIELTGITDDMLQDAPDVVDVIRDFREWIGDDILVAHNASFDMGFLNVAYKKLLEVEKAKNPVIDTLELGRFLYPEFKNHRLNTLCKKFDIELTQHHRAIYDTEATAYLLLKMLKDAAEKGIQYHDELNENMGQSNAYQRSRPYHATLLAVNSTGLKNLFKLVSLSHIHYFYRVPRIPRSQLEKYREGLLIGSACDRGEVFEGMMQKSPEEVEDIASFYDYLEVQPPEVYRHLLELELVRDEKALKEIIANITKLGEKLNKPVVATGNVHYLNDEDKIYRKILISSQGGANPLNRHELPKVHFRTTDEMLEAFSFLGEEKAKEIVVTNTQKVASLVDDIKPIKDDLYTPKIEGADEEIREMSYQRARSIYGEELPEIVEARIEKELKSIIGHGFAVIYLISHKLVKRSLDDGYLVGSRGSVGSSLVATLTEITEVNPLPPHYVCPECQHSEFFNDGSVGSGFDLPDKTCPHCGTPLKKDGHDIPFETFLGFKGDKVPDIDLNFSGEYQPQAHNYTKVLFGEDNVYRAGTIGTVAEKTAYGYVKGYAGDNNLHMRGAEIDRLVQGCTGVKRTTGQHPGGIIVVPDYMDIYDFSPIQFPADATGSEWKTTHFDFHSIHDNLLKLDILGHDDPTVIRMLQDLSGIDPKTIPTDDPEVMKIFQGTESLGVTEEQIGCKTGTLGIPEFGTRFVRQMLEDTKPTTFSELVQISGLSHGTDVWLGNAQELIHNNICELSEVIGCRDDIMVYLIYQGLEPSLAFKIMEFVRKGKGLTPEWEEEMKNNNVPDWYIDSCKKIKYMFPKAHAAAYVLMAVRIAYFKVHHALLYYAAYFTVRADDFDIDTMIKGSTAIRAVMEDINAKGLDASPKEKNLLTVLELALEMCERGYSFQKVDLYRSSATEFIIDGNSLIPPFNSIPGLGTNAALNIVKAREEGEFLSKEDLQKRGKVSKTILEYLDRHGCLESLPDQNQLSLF
Sequence of Beta-2 adrenergic receptor (Homo sapiens) (P07550 whole entry, looked up): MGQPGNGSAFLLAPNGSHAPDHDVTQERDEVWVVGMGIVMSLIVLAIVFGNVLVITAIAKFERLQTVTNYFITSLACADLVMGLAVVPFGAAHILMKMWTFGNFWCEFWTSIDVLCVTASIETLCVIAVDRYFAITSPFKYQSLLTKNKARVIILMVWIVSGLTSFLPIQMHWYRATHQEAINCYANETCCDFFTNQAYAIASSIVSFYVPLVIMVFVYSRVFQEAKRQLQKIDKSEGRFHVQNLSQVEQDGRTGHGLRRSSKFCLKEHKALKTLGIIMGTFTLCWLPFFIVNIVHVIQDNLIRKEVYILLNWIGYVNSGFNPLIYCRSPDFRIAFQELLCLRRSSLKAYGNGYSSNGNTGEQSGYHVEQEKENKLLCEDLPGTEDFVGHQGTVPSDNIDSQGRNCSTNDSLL
Sequence of Tumor susceptibility gene 101 protein (Homo sapiens) (Q99816 whole entry, looked up, the tested form may be a part): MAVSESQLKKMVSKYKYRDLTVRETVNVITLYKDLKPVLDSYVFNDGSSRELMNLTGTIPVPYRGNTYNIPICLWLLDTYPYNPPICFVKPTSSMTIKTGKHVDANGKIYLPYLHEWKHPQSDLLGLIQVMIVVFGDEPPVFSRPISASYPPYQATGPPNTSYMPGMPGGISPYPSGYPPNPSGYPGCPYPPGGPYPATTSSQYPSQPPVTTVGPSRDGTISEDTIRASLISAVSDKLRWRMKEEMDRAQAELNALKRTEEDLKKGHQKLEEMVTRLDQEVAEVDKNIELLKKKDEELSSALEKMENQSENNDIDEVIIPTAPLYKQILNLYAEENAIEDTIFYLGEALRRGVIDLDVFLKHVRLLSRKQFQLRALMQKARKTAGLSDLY

On to `Cc1ncsc1CCCl`, for which the molecule was classed as inactive in [1], in experiment [2], in experiment [3], in experiment [4], in experiment [5] and in experiment [6]. Further, the result in experiment [7] and in experiment [8] was inactive.
`C[C@]12CCC(=O)C=C1CC[C@@H]1[C@@H]2CC[C@]2(C)C(=O)CC[C@@H]12`: the Potency entry in [9] is “inactive”.
As for `CCCCC/C=C\C/C=C\C/C=C\C/C=C\CCCC(=O)NCC(=O)O`, the molecule was called inactive in experiment [1], in [2], in [3], in experiment [4], in [6] and in experiment [8]. The Potency result in [10] and in experiment [9] was “inactive” in each case.
For `O=c1[nH]oc2c1CCNC2`, the result in [1], in [2], in experiment [3], in experiment [4], in experiment [5] and in experiment [6] was inactive. Further, the outcome in experiment [7] and in [8] was inactive. Moreover, the Potency entry in [10] and in experiment [9] was “inactive” throughout.
On to `CCC1(c2ccc(N)cc2)CCC(=O)NC1=O` (stereo not drawn), for which the result in experiment [1], in experiment [2], in experiment [3], in [4], in experiment [5] and in [6] was inactive. Further, in experiment [7], the molecule was called inactive. Moreover, the Potency result in [10] and in [9] was “inactive” throughout.
On to `NCCc1ccc(O)cc1`, for which the molecule was classed as inactive in [1], in experiment [2], in experiment [3], in [4], in experiment [5] and in experiment [6]. Moreover, the outcome in experiment [7] and in [8] was inactive. Besides, the Potency result in experiment [10] and in [9] was “inactive” in each case.
`CN1C(=O)CCS(=O)(=O)C1c1ccc(Cl)cc1` (stereo not drawn): the result in experiment [1], in experiment [2], in experiment [3], in experiment [4], in experiment [5] and in [6] was inactive. Moreover, the molecule was classed as inactive in experiment [7] and in [8]. Besides, the Potency result in [10] and in experiment [9] was “inactive” each time.
As for `CC(=O)N1CCN(c2ccc(OC[C@H]3CO[C@](Cn4ccnc4)(c4ccc(Cl)cc4Cl)O3)cc2)CC1`, the Potency in experiment [10] was 11.7 µM (active); in experiment [9], 8.28 µM (active). In addition, the result in [8] was inactive.
Turning to `CC(NC(C)(C)C)C(=O)c1cccc(Cl)c1` (stereo not drawn), the molecule was classed as inactive in experiment [1], in [2], in experiment [3], in experiment [4], in experiment [6] and in [7]. The result in [8] was inactive. For the same molecule, the Potency entry in experiment [10] and in experiment [9] was “inactive” each time.
With `O=C(O)CCCc1ccc(N(CCCl)CCCl)cc1`, the molecule was called inactive in experiment [1], in experiment [2], in experiment [4], in experiment [6] and in experiment [8]. The Potency result in experiment [10] and in experiment [9] was “inactive” each time.
Regarding `O=C(CCCN1CCC2(CC1)C(=O)NCN2c1ccccc1)c1ccc(F)cc1`, the call in experiment [1], in experiment [2], in [4], in experiment [5], in experiment [6] and in experiment [7] was inactive. Also, in experiment [8], the outcome was inactive.
`O=P1(N(CCCl)CCCl)NCCCO1` (stereo not drawn): the molecule was classed as inactive in [1], in experiment [2], in experiment [3], in experiment [4], in [5] and in [6]. Besides, the outcome in experiment [7] and in experiment [8] was inactive. In addition, the Potency entry in experiment [10] and in experiment [9] was “inactive” throughout.
`CC(C)c1cccc(C(C)C)c1O`: the result in experiment [1], in experiment [2], in experiment [3], in experiment [4], in experiment [5] and in experiment [6] was inactive. Besides, the outcome in [7] and in experiment [8] was inactive. Moreover, the Potency result in experiment [10] and in experiment [9] was “inactive” in each case.
On to `CC(C)N(CCC(C(N)=O)(c1ccccc1)c1ccccn1)C(C)C` (stereo not drawn), for which the outcome in experiment [1], in experiment [2], in experiment [3], in [4], in experiment [5] and in experiment [6] was inactive. For the same molecule, the outcome in [7] and in [8] was inactive. In addition, the Potency result in [10] and in [9] was “inactive” in each case.
`CC(C)(C)NCC(O)c1ccccc1Cl` (stereo not drawn): the molecule was classed as inactive in experiment [1], in experiment [2], in [3], in experiment [4], in experiment [6] and in [7]. Also, the result in [8] was inactive. In addition, the Potency entry in experiment [10] and in experiment [9] was “inactive” each time.
For the molecule `COc1ccc2c(c1OC)C(=O)O[C@H]2[C@@H]1c2cc3c(cc2CCN1C)OCO3`, the outcome in [1], in experiment [2], in experiment [4], in experiment [5], in [6] and in experiment [7] was inactive. Also, the outcome in experiment [8] was inactive. Moreover, the Potency result in experiment [9] was “inactive”.
Take `C=C(C)[C@H]1CN[C@H](C(=O)O)[C@H]1CC(=O)O`: the outcome in [1], in experiment [2], in [3], in experiment [4], in experiment [6] and in [7] was inactive. The call in experiment [8] was inactive. In addition, the Potency result in [10] and in experiment [9] was “inactive” each time.

For the origin of these results see PubChem BioAssay (NCATS).
